Results as given in PubChem BioAssay (NCATS).
Results filed as inconclusive are left out. Calls of active or inactive are those of the source. Calls come from the whole dose curve; as a rule, active = well fitted inhibition curve with a large enough effect; inconclusive = small, poorly fitted or top-dose-only effect; inactive = no such curve, though single readings can be large or run the other way.

Molecular target: Cytochrome P450 3A4 (Homo sapiens) (UniProt P08684)
Assay: qHTS Assay for Inhibitors and Substrates of Cytochrome P450 3A4 (AID 884); note: nearly all actives have a fitted effect of over 50% in size
Settings: recombinant CYP3A4, Luciferin-PPXE luminescence; series mostly up to 57.1 µM
Method in brief: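 Luminescent readout of luciferin produced by CYP3A4 (20 nM) dealkylation of Luciferin-PPXE, 25 uM (its KM). NADPH-driven reaction ran 60 min at RT after 10 min compound preincubation; data scaled to 57 uM ketoconazole as 100% inhibition.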
Potency is the fitted concentration of half-maximal effect.

Sequence of Cytochrome P450 3A4 (Homo sapiens) (P08684 whole entry, looked up): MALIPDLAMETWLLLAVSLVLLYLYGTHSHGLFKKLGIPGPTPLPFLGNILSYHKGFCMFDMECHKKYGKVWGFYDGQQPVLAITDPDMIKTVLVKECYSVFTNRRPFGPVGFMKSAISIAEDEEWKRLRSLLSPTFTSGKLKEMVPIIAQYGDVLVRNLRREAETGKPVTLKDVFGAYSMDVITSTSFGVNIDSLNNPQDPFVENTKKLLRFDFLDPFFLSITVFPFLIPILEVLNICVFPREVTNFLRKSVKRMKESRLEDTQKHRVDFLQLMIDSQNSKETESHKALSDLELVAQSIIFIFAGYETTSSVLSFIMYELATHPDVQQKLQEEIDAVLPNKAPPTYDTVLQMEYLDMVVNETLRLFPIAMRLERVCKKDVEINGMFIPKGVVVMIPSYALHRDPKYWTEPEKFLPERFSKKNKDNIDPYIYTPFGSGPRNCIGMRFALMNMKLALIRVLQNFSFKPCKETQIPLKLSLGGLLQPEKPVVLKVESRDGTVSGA

Row | Compound | Potency
1 | CNc1ccccc1C(=O)N1CCc2c([nH]c3ccccc23)C1=O | 1 µM (active)
2 | CON | inactive
3 | CC(=O)OC1CC(OC(C)=O)[C@]2(C)C(CC(=O)[C@]3(C)C2CC[C@@]2(C)C(c4ccoc4)OC(=O)C4O[C@@]423)C1(C)C (some centres not stated) | 20 µM (active)
4 | Cc1ccc2c(c1)CC[C@H]1CC(=O)CC[C@@]21C | 15.8 µM (active)
5 | COc1ccc(-c2cc(=O)c3c(O)cc(O[C@@H]4OC(COC5OC(C)C(O)C(O)[C@@H]5O)C(O)C(O)C4O)cc3o2)cc1 (some centres not stated) | inactive
6 | CCN(CC)Cc1ccc(Nc2ccnc3cc(Cl)ccc23)cc1O | inactive
7 | CCN1CCN(C(=O)NC(C(=O)NC2C(=O)N3C2SC(C)(C)C3C(=O)O)c2ccccc2)C(=O)C1=O (configuration not stated) | inactive
8 | COc1ccc2c(c1)[C@]1(C)CCC(=O)C[C@H]1CC2 | 3.16 µM (active)
9 | CCCCCC(=O)Cc1cc(O)cc(O)c1C(=O)Oc1cc(CC(=O)CCCCC)c(C(=O)O)c(OC)c1 | 15.8 µM (active)
10 | COc1c(OC)c2occc2c2oc(=O)ccc12 | 10 µM (active)
11 | CCCCC(=O)Oc1ccccc1C(=O)O | inactive
12 | CC1(O)CC2C(CC1O)C2(C)C (configuration not stated) | inactive
13 | Nc1nc2c(nc(Sc3ccc(Cl)cc3)n2C2OC(CO)C(O)C2O)c(=O)[nH]1 (configuration not stated) | 15.8 µM (active)
14 | COc1ccc(C2CC(=O)c3c(O)cc(O)cc3O2)cc1O (configuration not stated) | 15.8 µM (active)
15 | C=C(C)C1CC=C(CO)CC1 (configuration not stated) | inactive
16 | O=C1CC(c2ccc(O)c(O)c2)Oc2cc(O)cc(O)c21 (configuration not stated) | 39.8 µM (active)
17 | COc1ccc(/C=C/C(=O)c2ccc(O)cc2O)cc1OC | 1.26 µM (active)
